An excerpt weighted towards active compounds, which were near 19% of everything screened.
HT1080NT lethal = qHTS for induction of synthetic lethality in tumor cells producing 2HG: qHTS for the HT-1080-NT fibrosarcoma cell line; HT-1080-NT fibrosarcoma viability, CellTiter-Glo ATP luminescence, 48 h; Potency, µM (doses to about 46.1 µM), for inactives: at the highest dose activity, negative = less viability, usual class: cytotoxic; AID 686970, 2013; actives 1.6% (n = 360,000);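 further: NT is the 2HG producing partner of a matched IDH1 knockdown line; potency means the concentration at half of the fitted maximal effect; 0% = DMSO-treated cells and -100% = media-only wells without cells; nearly all actives have a fitted effect of over 55% in size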
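A 48-hour cytotoxicity screen used HT-1080-NT cells plated 2 hours before compound delivery. ATP-based CellTiter-Glo luminescence measured viability, normalized to DMSO and no-cell controls.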
TDP1 cell noCPT = qHTS for Inhibitors of human tyrosyl-DNA phosphodiesterase 1 (TDP1): qHTS in cells in absence of CPT; DT40 Tdp1-/- hTDP1 cells, no CPT, ATP luminescence, 48 h; AID 686978, 2013; Potency, µM (titrated, usually from 46.2 µM), inactives show top-dose activity change, negative = growth inhibition, most hits filed as inhibitors; actives 15% (n = 420,000); further: potency means the concentration at half of the fitted maximal effect; nearly all actives have a fitted effect of over 55% in size
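Compound effects on proliferation are scored in DT40 Tdp1-/-;hTDP1 cells in the absence of CPT. ATP levels (CellTiter-Glo luminescence) are recorded after a ≥48 hr, 37 °C incubation.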
IL-1B inflam inh = qHTS for Inhibitors of Inflammasome Signaling: IL-1-beta AlphaLISA Primary Screen. THP-1 LPS/ATP IL-1B secretion, AlphaLISA, 16 h; stronger effect = lower value. activity change, % at 57.5 µM. actives 4.7% (n = 360,000). AID 743279, 2014; in the data active means activity change below about -50%; inconclusive means mostly about -30% to -49%
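THP-1 cells pretreated 1 hr with compounds (up to 57.5 uM final), then stimulated with LPS (250 ng/mL final) plus ATP (1.25 mM final); secreted IL-1B measured by AlphaLISA after 16 hr, decreased signal indicating inhibition.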
DT40 TDP1 CPT = qHTS for Inhibitors of human tyrosyl-DNA phosphodiesterase 1 (TDP1): qHTS in cells in presence of CPT; AID 686979, 2013; Potency, µM (top dose mostly 46.2 µM), inactives show at the highest dose activity change, negative = growth inhibition, hits mostly inhibitors; actives 12% (n = 420,000); chicken DT40 Tdp1-/-;hTDP1 cells + 20 nM CPT, ATP luminescence, 48 h; further: potency means the concentration at half of the fitted maximal effect; nearly all actives have a fitted effect of over 55% in size
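Chicken DT40 Tdp1-/- cells complemented with human TDP1, 400 cells/well, exposed to compounds plus 20 nM camptothecin for at least 48 h at 37 C; viability read as ATP content by CellTiter-Glo luminescence.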
HT1080 IDH1KD tx = qHTS for induction of synthetic lethality in tumor cells producing 2HG: qHTS for the HT-1080-IDH1KD cell line | HT-1080 IDH1 knockdown viability, ATP luminescence, 48 h | Potency, µM (series often up to 46.1 µM), for the others: at the top dose activity, negative = toxicity, actives largely listed as cytotoxic | actives 2% (n = 360,000) | AID 686971, 2013;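 further: potency means the concentration at half of the fitted maximal effect; 0% = DMSO wells and -100% = cell-free medium wells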
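Using the IDH1-knockdown HT-1080 line run in the same batch and compound series as the NT line, viability after 48 h at 37 °C was determined by CellTiter-Glo luminescence and expressed as % activity.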
* marks the source's active call; other numbers are inactive results; u = inconclusive; x = no result shown; [ ] = another dose, or the depositor's remark. Unless noted, the call rests on the fitted dose curve; in most records, active means well fitted curve in the direction sought with a large enough effect; inconclusive means small, poorly fitted or top-dose-only effect, or another doubt; inactive means no such curve, though single readings can be large; an effect the other way counts as inactive or inconclusive. Unless noted, on the % scale 0 is the no-effect control and ±100 the full control effect.

SMILES	HT1080NT lethal	TDP1 cell noCPT	IL-1B inflam inh	DT40 TDP1 CPT	HT1080 IDH1KD tx
c1ccc2scnc2c1	x	-3%	3	0%	x
COc1ccc(CCNC(=O)CCCn2c(=O)c3ccccc3n(Cc3ccccc3C#N)c2=O)cc1OC	x	-18%	x	2%	x
Cc1cc(=O)oc2cc(NC(=O)c3cc([N+](=O)[O-])ccc3N3CCOCC3)ccc12	12%	-10%	-22	0%	6%
COc1ccc(CC(=O)Nc2ccc(-c3cn4ccc(C)cc4n3)cc2)cc1	15µM*	5.2µM*	-7	5.8µM*	u
OC[C@@H]1CN(Cc2ccccc2)C[C@H](n2ccc3c(N4CCCC4)ncnc32)O1	12%	u	-56*	-7%	26%
COc1ccc(CN2CCCC(n3cc(C(=O)NC4CCCC4)nn3)C2)c(O)c1 (stereo unspecified)	x	-24%	x	u	x
CCNC(=S)N(CCc1c(C)[nH]c2ccc(C)cc12)Cc1cccnc1	-3%	29µM*	-1	u	-2%
CCN1C(=O)C(=Cc2cccc(OC)c2Oc2ccc([N+](=O)[O-])cc2[N+](=O)[O-])SC1=S	2.6µM*	1.5µM*	-95*	1.5µM*	3.3µM*
COc1ccc2nc(N(Cc3cccnc3)C(=O)COc3ccccc3)sc2c1	x	-2%	x	-2%	x
COc1cc(-c2nnc3n2N=C(c2ccccc2)CS3)cc(OC)c1OC	2.1µM*	1.5µM*	17	1.5µM*	1.2µM*
O=C(O)C1CCCN(S(=O)(=O)c2cccs2)C1 (stereo unspecified)	2%	-1%	-1	3%	12%
NS(=O)(=O)c1ccc(CCNC(=O)C2CCCN2S(=O)(=O)c2cccc3nsnc23)cc1 (stereo unspecified)	-1%	-13%	22	-21%	-2%
Cc1cc(F)ccc1-c1cc(C(=O)NCc2ccccc2)[nH]n1	12%	u	-24	26µM*	14%
COc1ccc(O)c(/C=N/NC(=S)Nc2cccnc2)c1	-29%	18µM*	144	u	-22%
Cc1ccc(NS(=O)(=O)c2ccc(C(=O)NCCCN3CCCC3=O)cc2)cc1C	-16%	23µM*	1	13µM*	-21%
CC(C)CC(N)C(=O)NC(C)C(=O)O (stereo unspecified)	x	-2%	x	-21%	x
CS(=O)(=O)N(CC(=O)N1CCCC1)c1cccc(C(F)(F)F)c1	7%	-24%	-14	-13%	7%
CCCC(CCC)C(=O)Oc1cc(C)[nH]c(=O)c1[N+](=O)[O-]	10%	5%	17	24%	u
Nc1ncncc1-c1ccc([N+](=O)[O-])cc1	0%	u	-2	16µM*	6%
CC1CCCCN1C(=O)CSc1nnc2c(n1)[nH]c1ccccc12 (stereo unspecified)	11%	-30%	7	-3%	7%
O=c1c2ccccc2nc(-c2ccccc2)n1O	-1%	-2%	0	2.1µM*	-6%
Nc1[nH]c(C(=O)c2ccccc2)c(-c2cccnc2)c1C(=O)NC1CCCCC1	13%	u	-15	-11%	6%
COc1ccc(S(=O)(=O)Nc2cc3c(cc2NCc2ccccc2)n(C)c(=O)n3C)cc1OC	x	21µM*	x	u	x
Cc1c(C)n(Cc2ccc(F)cc2)c2ccc(C(=O)NCCN3CCOCC3)cc12	-3%	16µM*	-9	u	0%
COc1ccc(C2C(C(=O)c3cccs3)=C(O)C(=O)N2CCN2CCOCC2)c(OC)c1 (stereo unspecified)	-3%	14%	-5	1%	0%
SMILES	HT1080NT lethal	TDP1 cell noCPT	IL-1B inflam inh	DT40 TDP1 CPT	HT1080 IDH1KD tx
O=C(CCCN1C(=O)/C(=C\c2cccc(Br)c2)SC1=S)Nc1cccnc1	16µM*	15µM*	-51*	u	13µM*
O=C(O)c1ccc(CNCc2c(Cl)cccc2Cl)cc1	4%	7%	-2	-14%	8%
COc1ccc(/C=N/OC(=O)Nc2ccccc2)cc1[N+](=O)[O-]	1%	-17%	-23	4%	6%
CC[N+](CC)(CC)CCOc1ccc(/C=C/c2ccccc2)cc1	u	2.6µM*	27	4.6µM*	16µM*
CCOCCn1c(SCc2ccccc2)nc2c1c(=O)[nH]c(=O)n2C	0%	-18%	20	-24%	-9%
Cc1ccc(-c2nc3c4ccccc4ccn3c2Cc2ccccc2C(F)(F)F)cc1	10%	16µM*	22	u	8%
CCOC(=O)c1ccc(N2CC3=C(C2=O)C(c2ccc(OC)cc2)NC(=O)N3C)cc1 (stereo unspecified)	x	5%	x	13%	x
CCc1c(C)nc2c(-c3ccccc3)c(C)[nH]n2c1=O	-16%	-24%	3	-28%	-16%
COc1ccc(/C=c2/sc3nc(-c4ccccc4)c(-c4ccccc4)n3c2=O)cc1	16%	u	-2	u	13%
CCOc1ccccc1N(CC(=O)N1CCN(Cc2ccccc2)CC1)S(=O)(=O)c1ccccc1	-14%	8.2µM*	-5	23µM*	-6%
O=C1CC(N(CCc2ccccc2)C(=S)Nc2cc(Cl)ccc2Cl)C(=O)N1c1c(Cl)cccc1Cl (stereo unspecified)	-22%	10µM*	-6	16µM*	-13%
NC(N)=N/N=C/c1cc([N+](=O)[O-])ccc1O	26%	2%	0	5%	8%
CN1CCCC(CN(C)C(=O)c2cnn(-c3nccc(-c4ccccc4C(F)(F)F)n3)c2C2CC2)C1 (stereo unspecified)	x	-26%	x	16%[9.04 µM]	x
COc1ccc(C2CC(c3ccccc3)=NN2C(=O)CSc2nnnn2-c2cccc(C)c2)cc1 (stereo unspecified)	1%	-16%	7	-17%	25%
Oc1ccccc1-c1nc2ccccc2nc1-c1ccccc1	0%	u	4	u	1%
Cc1cccc(CNC(=O)c2ccc(NC(=O)N3CCSc4ccccc43)cc2)c1	x	9.2µM*	x	16µM*	x
S=C(NCCSCc1ccc(Cl)cc1)Nc1ccccc1	0%	u	u	u	3%

Assay outcomes deposited in PubChem by National Center for Advancing Translational Sciences (NCATS).
